Reference: PubChem BioAssay (EPA / NIEHS)
“And” between values parts separate entries of the source, which are not always exact repeats. Identical values can stand only once. Some compounds were tested as several samples or in several runs, with calls that do not always agree. The source made the active and inactive calls. How the source made its calls: active means hit-call score of the fitted dose curve at least 0.9, where 1 is the maximum; inactive means score below 0.9.

How the values were obtained:
[1] = read-out: Human Leukocyte Antigen - DR isotype (HLADR), HLA-DRA (gene 3122); experiment: BSK_BE3C_HLADR: BioMAP Diversity Plus: BE3C Assay for Human Leukocyte Antigen - DR isotype (HLADR) Biomarker Activity (AID 2283032); conditions: primary human bronchial epithelial cells; actives raise or lower the signal
How it was run: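 BioMAP BE3C format: human bronchial epithelium, 24 h compound treatment, ELISA detection of HLA-DR, with bidirectional analysis relative to DMSO.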

[2] = read-out: Vascular cell adhesion molecule 1 (VCAM1), VCAM1 (gene 7412); experiment: BSK_4H_VCAM1: BioMAP Diversity Plus: 4H Assay for Vascular cell adhesion molecule 1 (VCAM1) Biomarker Activity (AID 2283033); conditions: primary human endothelial cells (HUVEC); actives raise or lower the signal
How it was run: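 In this human endothelial (HUVEC) system, biomarker ELISA was run 24 h after compound addition, and total protein in parallel wells was assessed by SRB at 560 nm; DMSO served as negative control.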

[3] = read-out: Interferon-gamma inducible Protein 10 (IP10), CXCL10 (gene 3627); experiment: BSK_BE3C_IP10: BioMAP Diversity Plus: BE3C Assay for Interferon-gamma inducible Protein 10 (IP10) Biomarker Activity (AID 2283034); conditions: primary human bronchial epithelial cells; actives raise or lower the signal
How it was run: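 BE3C cells (human bronchial epithelial, primary); 24 h exposure; ELISA for IP-10; DMSO-referenced bidirectional fit.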

[4] = read-out: Monokine induced gamma interferon (MIG), CXCL9 (gene 4283); experiment: BSK_BE3C_MIG: BioMAP Diversity Plus: BE3C Assay for Monokine induced gamma interferon (MIG) Biomarker Activity (AID 2283035); conditions: primary human bronchial epithelial cells; actives raise or lower the signal
How it was run: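 ELISA quantified MIG after 24 h exposure of primary bronchial epithelial cultures, analysed in both directions relative to DMSO. Cytotoxicity tracked in parallel cultures by sulforhodamine B staining.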

[5] = read-out: Transforming growth factor beta 1 (TGFb1), TGFB1 (gene 7040); experiment: BSK_BE3C_TGFb1: BioMAP Diversity Plus: BE3C Assay for Transforming growth factor beta 1 (TGFb1) Biomarker Activity (AID 2283036); conditions: primary human bronchial epithelial cells; actives raise or lower the signal
How it was run: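 TGF-b1 measured via ELISA, 24 h after chemical dosing of human bronchial epithelial cells (BE3C). Overt cytotoxicity assessed in parallel by SRB (0.1%, TCA-fixed, 560 nm); analysis bidirectional relative to DMSO.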

[6] = read-out: Plasminogen activator inhibitor-1 (PAI1), SERPINE1 (gene 5054); experiment: BSK_BE3C_PAI1: BioMAP Diversity Plus: BE3C Assay for Plasminogen activator inhibitor-1 (PAI1) Biomarker Activity (AID 2283037); conditions: primary human bronchial epithelial cells; actives raise or lower the signal
How it was run: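 In this multiplexed primary-cell system, bronchial epithelial cells receive test chemical and are sampled at 24 h. PAI-1 is read by ELISA, with DMSO serving as negative control for bidirectional fitting.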

[7] = read-out: urokinase plasminogen activator (uPA), PLAU (gene 5328); experiment: BSK_BE3C_uPA: BioMAP Diversity Plus: BE3C Assay for urokinase plasminogen activator (uPA) Biomarker Activity (AID 2283038); conditions: primary human bronchial epithelial cells; actives raise or lower the signal
How it was run: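 ELISA for uPA on human primary bronchial epithelial cultures 24 h post-treatment, gain or loss against DMSO. Parallel SRB staining (0.1% after 10% TCA fixation, 560 nm) assessed overt cytotoxicity.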

[8] = read-out: Urokinase-type plasminogen activator receptor (uPAR), PLAUR (gene 5329); experiment: BSK_BE3C_uPAR: BioMAP Diversity Plus: BE3C Assay for Urokinase-type plasminogen activator receptor (uPAR) Biomarker Activity (AID 2283039); conditions: primary human bronchial epithelial cells; actives raise or lower the signal
How it was run: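 Chemically treated human bronchial epithelial cells (lung primary) are assayed for uPAR by ELISA after 24 h, with data fitted in both directions using DMSO as negative control.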

[9] = read-out: Interleukin-6 (IL6), IL6 (gene 3569); experiment: BSK_CASM3C_IL6: BioMAP Diversity Plus: CASM3C Assay for Interleukin-6 (IL6) Biomarker Activity for (AID 2283040); conditions: primary human coronary artery smooth muscle cells; actives raise or lower the signal
[10] = read-out: Tissue plasminogen activator (tPA), PLAT (gene 5327); experiment: BSK_BE3C_tPA: BioMAP Diversity Plus: BE3C Assay for Tissue plasminogen activator (tPA) Biomarker Activity (AID 2283041); conditions: primary human bronchial epithelial cells; actives raise or lower the signal
How it was run: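 Using human lung primary bronchial epithelial cells, tPA was measured by ELISA 24 h after dosing; data fitted relative to DMSO.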

Measured: AC50

CN(C)c1ccc(C(=C2C=CC(=[N+](C)C)C=C2)c2ccccc2)cc1
inactive: [5] | [6] | [10]
active: [1] 0.0162 µM | [2] 0.016 µM | [3] 0.202 µM | [4] 0.561 µM | [7] 0.958 µM | [8] 0.186 µM | [9] 103 nM

CC(C)(C)c1ccc(O)c(O)c1
active: [2] 17.1 µM
inactive: [1] | [3] | [4] | [5] | [7] | [8] | [9] | [10]

COCN(COC)c1nc(N(COC)COC)nc(N(COC)COC)n1
inactive: [1] | [2] | [3] | [4] | [5] | [7] | [8] | [9] | [10]

Cc1cccc2c1ccc1ccccc12
inactive: [1] | [2] | [3] | [4] | [5] | [7] | [8] | [9] | [10]

CCCCC(CC)C(=O)O (centres undefined)
inactive: [1] | [2] | [3] | [4] | [5] | [7] | [8] | [9] | [10]

O=C(O)CCC(F)(F)C(F)(F)C(F)(F)C(F)(F)C(F)(F)C(F)(F)F
inactive: [1] | [2] | [3] | [4] | [7] | [8] | [9] | [10]

O=C1OC2(c3ccccc31)c1cc(I)c(O)c(I)c1Oc1c2cc(I)c(O)c1I
active: [1] 4.33 µM | [3] 13.6 µM | [4] 19.9 µM | [5] 3.9 µM | [7] 8.35 µM | [8] 6.1 µM | [9] 900 nM | [10] 5.58 µM

O=S(=O)(O)C(F)(F)C(F)(F)C(F)(F)C(F)(F)C(F)(F)C(F)(F)C(F)(F)C(F)(F)C(F)(F)C(F)(F)F
active: [1] 18.2 µM and 15.8 µM | [3] 13.3 µM and 12 µM | [6] 7.29 µM and 5.4 µM | [8] 21.5 µM
inactive: [2] | [4] | [7] | [8] | [9] | [10]

O=C(CC(=O)C(F)(F)C(F)(F)C(F)(F)F)c1cccs1
active: [1] 20.4 µM and 23.8 µM | [2] 27.6 µM and 31 µM | [3] 19.5 µM and 18.9 µM | [4] 24.6 µM and 42 µM | [6] 10.9 µM and 10 µM | [7] 47.4 µM and 46 µM | [8] 45.6 µM | [9] 38.1 µM and 20.8 µM | [10] 22.3 µM and 20.7 µM

CC[N+](CC)(CC)Cc1ccccc1
inactive: [1] | [2] | [3] | [4] | [5] | [7] | [8] | [10]
active: [9] 87.5 nM

NC(=NCCCCCCN=C(N)/N=C(\N)Nc1ccc(Cl)cc1)/N=C(\N)Nc1ccc(Cl)cc1
active: [1] 3.83 µM | [2] 5.68 µM | [3] 4.26 µM | [4] 11.9 µM | [7] 3.31 µM | [8] 3.1 µM | [9] 7190 nM | [10] 1.37 µM
inactive: [5]

O=C(O)CCC(F)(F)C(F)(F)C(F)(F)C(F)(F)C(F)(F)F
inactive: [1] | [2] | [3] | [4] | [7] | [8] | [9] | [10]

O=P(O)(O)CCC(F)(F)C(F)(F)C(F)(F)C(F)(F)C(F)(F)C(F)(F)C(F)(F)C(F)(F)F
inactive: [1] | [2] | [3] | [4] | [7] | [8] | [9]
active: [10] 1.08 µM and 5.14 µM

Oc1ccc(Cc2ccccc2O)cc1
inactive: [1] | [2] | [3] | [4] | [6] | [7] | [8] | [9] | [10]

CN(CCO)S(=O)(=O)C(F)(F)C(F)(F)C(F)(F)C(F)(F)C(F)(F)C(F)(F)C(F)(F)C(F)(F)F
inactive: [1] | [2] | [3] | [4] | [7] | [8] | [9] | [10]

Cc1ccc(N=Nc2c(O)ccc3ccccc23)c(C)c1
inactive: [4] | [5] | [9] | [10]
active: [1] 10 µM | [2] 9.98 µM | [3] 3.88 µM | [7] 10 µM | [8] 4.02 µM

CCCCCCCCCCCCCCCCCC[N+](C)(C)Cc1ccccc1
active: [1] 2.05 µM | [2] 2.8 µM | [3] 4.27 µM | [4] 5.77 µM | [7] 10 µM | [9] 4870 nM
inactive: [5] | [8] | [10]

CC1=NN(c2ccccc2)C(=O)C1
inactive: [1] | [2] | [3] | [4] | [5] | [7] | [8] | [9] | [10]

CCCCCCCCCCCC
inactive: [7] | [8] | [9] | [10]
active: [1] 5.83 µM and 5.29 µM | [2] 33.4 µM and 32.1 µM | [3] 7.03 µM and 6.14 µM | [4] 9 µM and 9.5 µM

Clc1ccc(Nc2nnc(Cc3ccncc3)c3ccccc23)cc1
active: [7] 5.6 µM
inactive: [1] | [2] | [4] | [5] | [8] | [9] | [10]

Oc1c(Cl)cc(Cl)cc1Sc1cc(Cl)cc(Cl)c1O
inactive: [9]
active: [1] 3.56 µM and 3.35 µM | [2] 12.8 µM | [3] 4.76 µM | [4] 6.66 µM and 7.75 µM | [7] 5.33 µM and 5.44 µM | [8] 1.8 µM and 1.83 µM | [10] 4.32 µM and 3.03 µM

COc1cccc(O)c1
inactive: [1] | [2] | [3] | [4] | [5] | [7] | [8] | [9] | [10]

CCC(C)c1ccccc1O (centres undefined)
inactive: [1] | [2] | [3] | [4] | [5] | [7] | [8] | [9] | [10]

COc1cc(OC)nc(NC(=O)NS(=O)(=O)Nc2ccccc2C(=O)N(C)C)n1
inactive: [1] | [2] | [3] | [4] | [5] | [7] | [8] | [9] | [10]

O=C(O)C(F)(F)OC(F)(F)C(F)(F)OC(F)(F)C(F)(F)OC(F)(F)C(F)(F)C(F)(F)C(F)(F)F
inactive: [9]
active: [1] 3.73 µM and 3.7 µM | [2] 48.4 µM and 50.2 µM | [3] 4.85 µM and 4.88 µM | [4] 4.58 µM and 4.77 µM | [7] 3.94 µM and 3.9 µM | [8] 5.83 µM and 5.88 µM | [10] 4.98 µM and 4.8 µM

C=CC(=O)OCCC(F)(F)C(F)(F)C(F)(F)C(F)(F)C(F)(F)C(F)(F)C(F)(F)C(F)(F)F
inactive: [1] | [2] | [3] | [4] | [6] | [7] | [8] | [9] | [10]

OCCN1CN(CCO)CN(CCO)C1
inactive: [3] | [4] | [5] | [7] | [8] | [9] | [10]
active: [1] 35.5 µM | [2] 29.8 µM

O=C(c1ccccc1)c1ccccc1
inactive: [1] | [2] | [3] | [4] | [5] | [7] | [8] | [9] | [10]

C=CC(C)(CCC=C(C)C)OC(C)=O (centres undefined)
inactive: [4] | [5] | [7] | [9]
active: [1] 30.2 µM | [2] 30.5 µM | [3] 26.6 µM | [8] 27.1 µM | [10] 26.3 µM
